Experimental data from PubChem BioAssay (NCI).
This is part of a sample that, as a whole, favours compounds with a hit. Of some 83,000 tested, about 20% had one in any assay.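 Percent growth is the endpoint: 0 to 100 indicates growth inhibition (40 means 60% inhibition), 0 means no net growth, and negative values indicate cell death.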 Unmarked numbers belong to inactive results. Calls of active or inactive are those of the source. How the source made its calls: active means growth percent below 10; inactive means the rest.

Experiments:
Experiment in all cases: NCI-60 one-dose screen, 48 h (100 = growth as untreated, 0 = no growth, -100 = all killed)
Conditions in all cases: 10 µM unless noted
BT-549 breast = tested on: BT-549 breast
MDA-MB-435 melanoma = tested on: MDA-MB-435 melanoma
SW-620 colon = tested on: SW-620 colon
MCF7 breast = tested on: MCF7 breast
HCC-2998 colon = tested on: HCC-2998 colon
KM12 colon = tested on: KM12 colon
HCT-116 colon = tested on: HCT-116 colon

SMILES | growth (BT-549 breast) | growth (MDA-MB-435 melanoma) | growth (SW-620 colon) | growth (MCF7 breast) | growth (HCC-2998 colon) | growth (KM12 colon) | growth (HCT-116 colon)
CCOC(=O)c1sc(/N=C2\NC(=O)/C(=C/c3ccc(N4CCN(C)CC4)cc3)S2)nc1C | 95% | 106% | 120% | 84% | 94.7% | 95.4% | 
NC(=N\N=C\c1ccccc1O)/C(N)=N/N=C/c1ccccc1O | 72% | 72.2% | 71.5% | 69.4% | 99.1% | 55.8% | 
N#Cc1c(-c2ccc(F)cc2)nc(N=Nc2c(O)[nH]c3ccccc23)nc1N1CCOCC1 | 91.4% | 67.7% | 66.7% | 64.4% |  | 75.1% | 47.2%
O=C(CN1N=C(c2ccc(F)cc2)CCC1=O)Nc1nc2ccccc2s1 | -71.2% (active) | 99.9% | 57.8% | 87.4% |  | 45.1% | 70.7%
CCOCCc1c(O)nc(SC)[nH]c1=O | 110% | 120% | 90.9% | 99.7% |  | 101% | 100%
CNS(=O)(=O)c1cccc(-c2ccc3c4c(n(C)c(=O)c3c2)-c2ccccc2C4=O)c1 | 76.6% | 74.5% | 46.4% | 18.5% |  | 40.7% | 36.4%
CSc1nc(-c2cccs2)c2c(N)[nH]nc2n1 | 96.4% | 117% | 119% | 94.3% |  | 48.8% | 92.2%
CCc1c(C(=O)N[C@@H](C(=O)OCc2ccccc2)C(C)O)[nH]c2ccc(Cl)cc12 (stereo partly specified) | 90.8% | 87.9% | 54.4% | 65.6% | 101% | 77.3% | 
FC(F)(F)c1ccc2c(Nc3cccc(C4CC(c5ccccc5)=NN4c4ccc(Cl)cc4)c3)ccnc2c1 (stereo unspecified) | 55.7% | 38% | -17.3% (active) | 11.5% |  | 15.5% | -3.98% (active)
CCCNc1nc(C)[nH]c(=O)c1S | 113% | 105% | 121% | 111% |  | 107% | 108%
C=C1C(=O)O[C@H]2[C@H]1CC/C(COC(=O)c1cccnc1N)=C\CC[C@@]1(C)O[C@@H]21 | -37.2% (active) | -4.17% (active) | 4.05% (active) | 7.98% (active) | 35.3% | 13.4% | 
C#C[C@@]1(O)[C@@H](CO)O[C@@H](n2cc(Br)c3c(N)ncnc32)[C@@H]1O | -45.5% (active) | 14.6% | -0.395% (active) | -18.4% (active) |  | 8.07% (active) | 3.16% (active)
NC[C@@H]1CCN(c2cc3c(cc2F)c(=O)n(N)c(=O)n3Cc2ccc(-c3ccccc3)cc2)C1 | 69.3% | 76.6% | 84.2% | 79.4% |  | 96.9% | 65.3%
C#CCN1C(=O)c2ccccc2N(CC#C)C12CCN(Cc1cn(CC(=O)Nc3ccccc3C(N)=O)nn1)CC2 | 72.4% | 91.9% | 94% | 83.8% |  | 88.8% | 74.4%
CC(C)(C)c1ccc(O)c(Cc2cc(C(C)(C)C)ccc2O)c1 | 113% | 107% | 105% | 72.5% | 103% | 100% | 
Clc1ccc2c(NCCCNC3CCCCC3)ccnc2c1 | 107% | 84.6% | 111% | 90.7% |  | 101% | 64.5%
O=C(Nc1ccc2ncnc(Nc3ccc(F)c(Cl)c3)c2c1)c1ccccc1 | 74.2% | 80.4% | 88% | 47.2% |  | 79.6% | 47.2%
COc1ccc(/C=C/C(=O)C(CC2CCC2)C(=O)/C=C/c2ccc(OC)c(OC)c2)cc1OC | -23.5% (active) | -11.5% (active) | -26.3% (active) | 6.93% (active) |  | -33.5% (active) | -75.8% (active)
Fc1ccc(N/N=C/c2ccc(-n3cccn3)cc2)cc1 | 92.2% | 95.2% | 79.6% | 77% | 97.5% | 80.1% | 

SMILES | growth (BT-549 breast) | growth (MDA-MB-435 melanoma) | growth (SW-620 colon) | growth (MCF7 breast) | growth (HCC-2998 colon) | growth (KM12 colon) | growth (HCT-116 colon)
C=C(C)[C@@H]1CC[C@]2(C(=O)O)CC[C@]3(C)[C@H](CC[C@@H]4[C@@]5(C)C[C@@H](CC#Cc6ccccc6)C(=O)C(C)(C)[C@@H]5CC[C@]43C)[C@@H]12 | 40.7% | 66.8% | 27.3% | 15.5% | 29% | 27.9% | 
N#CC(C#N)=C1NC(c2ccccc2)=C(c2ccccc2)C(c2ccccc2Cl)=C1C#N |  | 114% | 110% | 97.1% | 99.5% | 113% | 94.1%
Cc1nccc2c3ccc(OCc4cn(-c5ccccc5)nn4)cc3n(CCCc3ccccc3)c12 | 81.3% | 87.7% | 69% | 51.3% | 102% | 78% | 
COc1ccc(-c2[nH]c3ccc(OC)cc3c2C=C(C#N)C#N)cc1 | 55.1% | -62.5% (active) | 26.5% | 17.1% | 50.3% | 20.1% | 
O=C1c2ccccc2C(=O)c2c1oc1c2c(=O)[nH]c2ccccc21 | 73.9% | 83.7% | 89.2% | 48.8% | 103% | 66.2% | 
O=C(CCc1nnc2sc(OCc3ccccc3)nn12)c1nc2ccc([N+](=O)[O-])cc2[nH]1 | 102% | 106% | 107% |  | 101% | 95.7% | 
Cc1cc(Cl)cc(CN(Cc2ccccc2)Cc2c(O)ccc3ccccc23)c1O | 99% | 112% | 105% | 85% | 91.5% | 99.9% | 
COc1cc(NC(=O)COc2cc(C)nc3ccc(OC)cc23)cc(OC)c1 | 85.5% | 100% | 99.7% | 86.8% | 101% | 96.8% | 
CN(C)[C@@H]1C(=O)C(C(N)=O)=C(O)[C@@]2(O)C(=O)C3=C(O)c4c(O)cc(CN5CCc6ccccc6C5)c(Cl)c4C[C@H]3C[C@@H]12 | -83.3% (active) | -75.7% (active) | -72.4% (active) | -68.8% (active) | -67.1% (active) | -82.9% (active) | 
CCCCc1n(Cc2ccc3ccccc3n2)cc[n+]1Cc1ccc2ccccc2c1 | -16.9% (active) | 1.33% (active) | 11.2% |  |  | -42.4% (active) | 
O=C1Nc2ccccc2C12C=C(c1ccccc1)Nc1c2c(-c2ccccc2)nn1-c1ccccc1 (stereo unspecified) | 70.1% | 65.1% | 75.6% | 39% | 72.3% | 56.1% | 
c1ccc(-c2n(Cc3ccc4ccccc4n3)cc[n+]2Cc2ccc3ccccc3c2)cc1 | 3.57% (active) | 2.12% (active) | 8.55% (active) |  | -13.2% (active) | -38.5% (active) | 
COc1ccc(C(=O)c2cc(OC)c(C)c(OC)c2)cc1OC(=O)CCl | 15.6% | -17.2% (active) | 24.1% | 13.4% | 24.9% | 19.1% | 
COc1ccc2nc(-c3ccc(OC)c(OC)c3)cc(-c3nnc(SCC(=O)Nc4ccc(/C(C)=N\O)cc4)n3-c3ccccc3)c2c1 | 56.4% | 84.9% | 89.6% |  | 101% | 75.9% | 
Nc1ccc(C(=O)Nc2cccc(C(=O)Nc3ccc4c(O)c(N=Nc5ccc(N=Nc6ccc(S(=O)(=O)O)cc6)cc5)c(S(=O)(=O)O)cc4c3)c2)cc1 | 111% | 106% | 105% | 94.8% | 98% | 104% | 
O=S(=O)(O)c1ccc(N=NSc2ccc3ccccc3c2)cc1 | 94% | 99.9% | 96.5% | 98.9% | 97.2% | 98.6% | 
C=C1C(=O)O[C@H]2[C@H]1CC/C(COC(=O)CCC(=O)OC/C1=C/CC[C@@]3(C)O[C@H]3[C@H]3OC(=O)C(=C)[C@@H]3CC1)=C\CC[C@@]1(C)O[C@@H]21 | 67.1% | 44.5% | 5.48% (active) | 12% | 93.8% | 85% | 
COc1ccc(/C(=N\O)c2cc(C)c(OC)c(C)c2)cc1O | 19.3% | -23.8% (active) | 31% | 19.1% |  | 14.8% | 
CC(=O)O[C@@H]1C[C@]2(C)[C@H]3[C@H](O)C[C@@H]4C5=CC(C)(C)CC[C@]5(C)CC[C@@]4(C)[C@]3(C)CC[C@H]2C(C)(C)[C@H]1O | 102% | 99.8% | 98.7% |  | 107% | 105% | 
